Measurements published in paper PMC5540273 (PLoS ONE, 2017).
Several values for one entry are separate records, joined by “and”; a condition that tells them apart may be missing. Equal entries are not always repeated. Where two headings read alike, the source gives them in different places.

Key:
[1] = tested on: EIF2AK1; conditions: concentration: 1 μM, replicates: in singlicate; n = 1
[2] = tested on: EPHA1; conditions: concentration: 1 μM, replicates: in singlicate, n = 1
[3] = tested on: EPHA2; conditions: concentration: 1 μM, replicates: in singlicate; n = 1
[4] = tested on: EPHA3; conditions: concentration: 1 μM, replicates: in singlicate, n = 1
[5] = tested on: EPHA4; conditions: concentration: 1 μM, replicates: in singlicate, n = 1
[6] = tested on: EPHA5; conditions: concentration: 1 μM, replicates: in singlicate; n = 1
[7] = tested on: EPHA6; conditions: concentration: 1 μM, replicates: in singlicate, n = 1
[8] = tested on: EPHA7; conditions: concentration: 1 μM, replicates: in singlicate; n = 1
[9] = tested on: EPHA8; conditions: concentration: 1 μM, replicates: in singlicate, n = 1
[10] = tested on: EPHB1; conditions: concentration: 1 μM, replicates: in singlicate, n = 1
[11] = tested on: EPHB2; conditions: concentration: 1 μM, replicates: in singlicate; n = 1
[12] = tested on: EPHB3; conditions: concentration: 1 μM, replicates: in singlicate, n = 1
[13] = tested on: EPHB4; conditions: concentration: 1 μM, replicates: in singlicate, n = 1
[14] = tested on: EPHB6; conditions: concentration: 1 μM, replicates: in singlicate, n = 1
[15] = tested on: ERBB2; conditions: concentration: 1 μM, replicates: in singlicate, n = 1
[16] = tested on: ERBB3; conditions: concentration: 1 μM, replicates: in singlicate, n = 1
[17] = tested on: ERBB4; conditions: concentration: 1 μM, replicates: in singlicate, n = 1
[18] = tested on: T1, ERK1; conditions: concentration: 1 μM, replicates: in singlicate; n = 1
T1 construct: gene MAPK3

[19] = tested on: T2, ERK2; conditions: concentration: 1 μM, replicates: in singlicate; n = 1
T2 construct: gene MAPK1

[20] = tested on: T3, ERK3; conditions: concentration: 1 μM, replicates: in singlicate, n = 1
T3 construct: gene MAPK6
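Note: KINOMEscan kinase panel screen.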

O=C(Nc1n[nH]c2nc(-c3ccco3)c(Br)cc12)c1ccc(CN2CCCC2)cc1.O=C(O)[C@H](O)[C@@H](O)C(=O)O [SB-742352]
%Inh [1]: 0%
%Inh [2]: 3%
%Inh [3]: 0%
%Inh [4]: 0%
%Inh [5]: 100%
%Inh [6]: 0%
%Inh [7]: 100%
%Inh [8]: 0%
%Inh [9]: 7%
%Inh [10]: 6%
%Inh [11]: 47%
%Inh [12]: 0%
%Inh [13]: 0%
%Inh [14]: 95.7%
%Inh [15]: 0%
%Inh [16]: 0%
%Inh [17]: 27%
%Inh [18]: 0%
%Inh [19]: 0%
%Inh [20]: 0%

NC(=O)c1sc(-n2cnc3ccccc32)cc1OCc1ccccc1F [GSK1024306]
%Inh [1]: 0%
%Inh [2]: 2%
%Inh [3]: 0%
%Inh [4]: 5%
%Inh [5]: 0%
%Inh [6]: 0%
%Inh [7]: 0%
%Inh [8]: 0%
%Inh [9]: 19%
%Inh [10]: 0%
%Inh [11]: 0%
%Inh [12]: 1%
%Inh [13]: 0%
%Inh [14]: 8%
%Inh [15]: 47%
%Inh [16]: 18%
%Inh [17]: 25%
%Inh [18]: 0%
%Inh [19]: 0%
%Inh [20]: 0%

Nc1nc(-c2cccnc2)c(-c2ccnc3ccccc23)s1 [GW684083]
%Inh [1]: 0%
%Inh [2]: 0%
%Inh [3]: 21%
%Inh [4]: 12%
%Inh [5]: 4%
%Inh [6]: 0%
%Inh [7]: 8%
%Inh [8]: 0%
%Inh [9]: 9%
%Inh [10]: 6%
%Inh [11]: 0%
%Inh [12]: 17%
%Inh [13]: 11%
%Inh [14]: 28%
%Inh [15]: 51%
%Inh [16]: 20%
%Inh [17]: 8%
%Inh [18]: 11%
%Inh [19]: 4%
%Inh [20]: 0%

COc1cc2c(Nc3cccc(NC(=O)c4ccccc4)c3)ncnc2cc1OCCCN1CCOCC1 [GSK223810]
%Inh [1]: 0%
%Inh [2]: 7%
%Inh [3]: 29%
%Inh [4]: 6%
%Inh [5]: 6%
%Inh [6]: 0%
%Inh [7]: 2%
%Inh [8]: 3%
%Inh [9]: 24%
%Inh [10]: 4%
%Inh [11]: 0%
%Inh [12]: 5%
%Inh [13]: 0%
%Inh [14]: 60%
%Inh [15]: 18%
%Inh [16]: 0%
%Inh [17]: 55%
%Inh [18]: 0%
%Inh [19]: 0%
%Inh [20]: 0%

O=C(CCO)NCCn1ccc2ncnc(Nc3ccc(Oc4cccc(C(F)(F)F)c4)c(Cl)c3)c21
%Inh [1]: 0%
%Inh [2]: 0%
%Inh [3]: 0%
%Inh [4]: 0%
%Inh [5]: 0%
%Inh [6]: 0%
%Inh [7]: 0%
%Inh [8]: 0%
%Inh [9]: 0%
%Inh [10]: 0%
%Inh [11]: 0%
%Inh [12]: 2%
%Inh [13]: 3%
%Inh [14]: 8%
%Inh [15]: 100%
%Inh [16]: 0%
%Inh [17]: 95.9%
%Inh [18]: 0%
%Inh [19]: 9%
%Inh [20]: 0%

Oc1ccc2ncnc(Nc3ccc(OCc4ccccc4)cc3)c2c1 [GI262866]
%Inh [1]: 0%
%Inh [2]: 11%
%Inh [3]: 0%
%Inh [4]: 0%
%Inh [5]: 6%
%Inh [6]: 0%
%Inh [7]: 16%
%Inh [8]: 3%
%Inh [9]: 14%
%Inh [10]: 14%
%Inh [11]: 0%
%Inh [12]: 12%
%Inh [13]: 2%
%Inh [14]: 0%
%Inh [15]: 99.2%
%Inh [16]: 15%
%Inh [17]: 77%
%Inh [18]: 0%
%Inh [19]: 0%
%Inh [20]: 3%

CCc1nc(-c2cccc(N(C)S(=O)(=O)c3ccccc3)c2)c(-c2ccnc(Nc3ccc(N4CCN(C(C)=O)CC4)nc3)n2)s1 [GSK1645895]
%Inh [1]: 0%
%Inh [2]: 29%
%Inh [3]: 0%
%Inh [4]: 14%
%Inh [5]: 0%
%Inh [6]: 0%
%Inh [7]: 2%
%Inh [8]: 5%
%Inh [9]: 25%
%Inh [10]: 7%
%Inh [11]: 0%
%Inh [12]: 0%
%Inh [13]: 0%
%Inh [14]: 96.9%
%Inh [15]: 17%
%Inh [16]: 0%
%Inh [17]: 26%
%Inh [18]: 0%
%Inh [19]: 0%
%Inh [20]: 0%

O=C(c1ccc(-c2cc(-c3c[nH]nc3-c3ccccn3)ccn2)cc1)N1CCCC1 [GW792479]
%Inh [1]: 0%
%Inh [2]: 56%
%Inh [3]: 21%
%Inh [4]: 1%
%Inh [5]: 13%
%Inh [6]: 36%
%Inh [7]: 2%
%Inh [8]: 9%
%Inh [9]: 19%
%Inh [10]: 5%
%Inh [11]: 19%
%Inh [12]: 14%
%Inh [13]: 17%
%Inh [14]: 0%
%Inh [15]: 10%
%Inh [16]: 57%
%Inh [17]: 0%
%Inh [18]: 0%
%Inh [19]: 32%
%Inh [20]: 0%

Cl.Fc1ccccc1COc1ccc(Nc2ncnc3ccc(-c4nnc(C(F)(F)F)o4)cc23)cc1Cl [GW424170]
%Inh [1]: 0%
%Inh [2]: 19%
%Inh [3]: 0%
%Inh [4]: 0%
%Inh [5]: 3%
%Inh [6]: 0%
%Inh [7]: 0%
%Inh [8]: 3%
%Inh [9]: 0%
%Inh [10]: 19%
%Inh [11]: 0%
%Inh [12]: 2%
%Inh [13]: 0%
%Inh [14]: 0%
%Inh [15]: 96.7%
%Inh [16]: 0%
%Inh [17]: 70%
%Inh [18]: 0%
%Inh [19]: 0%
%Inh [20]: 7%

CCCc1ccc(S(=O)(=O)NC2CCN(c3ccnc(Nc4ccc(OC)cc4)n3)C2)cc1 (stereo not shown) [GSK1379737]
%Inh [1]: 0%
%Inh [2]: 15%
%Inh [3]: 0%
%Inh [4]: 0%
%Inh [5]: 0%
%Inh [6]: 0%
%Inh [7]: 12%
%Inh [8]: 0%
%Inh [9]: 7%
%Inh [10]: 0%
%Inh [11]: 10%
%Inh [12]: 5%
%Inh [13]: 7%
%Inh [14]: 31%
%Inh [15]: 36%
%Inh [16]: 0%
%Inh [17]: 24%
%Inh [18]: 0%
%Inh [19]: 0%
%Inh [20]: 79%

COc1ccc(-c2nc3n(c2-c2ccncc2)CCC3)cc1 [SKF-104493]
%Inh [1]: 0%
%Inh ([2]; 1 µM): 18% and 0%
%Inh [3]: 0%
%Inh ([4]; 1 µM): 0% and 18%
%Inh ([5]; 1 µM): 0% and 17%
%Inh [6]: 0%
%Inh ([7]; 1 µM): 10% and 7%
%Inh [8]: 0%
%Inh ([9]; 1 µM): 8% and 0%
%Inh ([10]; 1 µM): 0% and 22%
%Inh [11]: 0%
%Inh ([12]; 1 µM): 10% and 4%
%Inh ([13]; 1 µM): 16% and 11%
%Inh ([14]; 1 µM): 8% and 0%
%Inh ([15]; 1 µM): 0% and 29%
%Inh ([16]; 1 µM): 0% and 8%
%Inh ([17]; 1 µM): 29% and 18%
%Inh [18]: 0%
%Inh [19]: 0%
%Inh ([20]; 1 µM): 0% and 9%
